Screening data from PubChem.
TDP43 rescue = TDP-43 toxicity inhibition in yeast. TDP-43 expressing yeast growth rescue, BacTiter-Glo, 24 h. 410,000 tested, 1.8% active. Potency, µM (titrated, usually from 46.1 µM), without a hit: at the top dose growth rescue (activation), most hits filed as activators; further: potency means the concentration at half of the fitted maximal effect; % of control where 0% means no effect; nearly all actives have a fitted effect of over 50% in size
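Yeast expressing TDP-43 (pregrown in raffinose, seeded at OD600=0.02 in galactose medium) exposed to compounds 24 hr at 30 deg C. Growth read by BacTiter-Glo luminescence; rescue of toxicity appears as increased signal.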
aSyn rescue = alpha-synuclein toxicity inhibition in yeast; 370,000 tested, 0.14% active; Potency, µM (titrated, usually from 46.1 µM), inactives show at the highest dose growth rescue (activation), usual class: activators; AID 652106; Yeast expressing alpha-synuclein, growth rescue, BacTiter-Glo, 24 h; further: potency means the concentration at half of the fitted maximal effect; % of control where 0% means no effect; nearly all actives have a fitted effect of over 65% in size
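Readout is rescue of growth in alpha-synuclein-expressing yeast, so inhibitors of toxicity appear as activators. Growth after 24 hr at 30 deg C in galactose medium is quantified by luminescence.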
CCT chaperon mod = modulators of cytosolic chaperonin (CCT/TRiC) activity. purified chaperonin ATPase assay, HTRF ADP detection, 30 min. activity change, % (test concentration not listed), hits read low. 360,000 tested, 0.3% active; in the data active means activity change below about -30%; further: on the % scale 0 is the no-effect control and ±100 the full control effect
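Enzyme 40 or 20 nM (batch-dependent) in Tris pH 7.4/KCl/MgCl2/DTT; cpd 76 uM single point; ATP 10 uM; 30 min 37 °C; Transcreener ADP HTRF detection, 30 min RT; ratio 665/615.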
FUS yeast rescue = FUS proteinopathy suppression in yeast. 390,000 tested, 0.24% active. S. cerevisiae FUS-expressing, growth rescue, OD600, 24 h. Potency, µM (titrated, usually from 76.6 µM), usual class: activators. AID 1347120;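 further: potency means the concentration at half of the fitted maximal effect; plate controls were DMSO vehicle for no effect and reference control for full effect; nearly all actives have a fitted effect of over 55% in size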
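S. cerevisiae expressing FUS from galactose induction served as the toxicity model. Growth after 24hr at 30C, read as absorbance at 600 nm, indicates suppression of toxicity; compounds dosed at several concentrations.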
MmCpn inh = blocks the Methanococcus maripaludis chaperonin Mm-Cpn; purified Mm-Cpn ATPase, ADP Transcreener TR-FRET; Potency, µM (series often up to 76.9 µM), without a hit: at the top dose activity, negative = inhibition, most hits filed as inhibitors; 330,000 tested, 0.031% active; further: potency means the concentration at half of the fitted maximal effect; on the % scale 0 is the no-effect control and ±100 the full control effect; nearly all actives have a fitted effect of over 80% in size
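Measured: ADP formation by purified Mm-CPN. Conditions: 25 nM protein, 10 uM ATP, Tris pH 7.4 with Mg2+, K+ and DTT, 37°C for 30 min. Detection: Transcreener HTRF after 30 min at room temperature.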
Abeta rescue = restores growth of yeast expressing A-beta42 peptide. Potency, µM (series often up to 46.1 µM), actives largely listed as activators. yeast expressing A-beta42, growth rescue, OD600, 48 h; response scale: 0% DMSO, 100% iron-clioquinol control. AID 1347071. 410,000 tested, 0.063% active; further: potency means the concentration at half of the fitted maximal effect; nearly all actives have a fitted effect of over 55% in size
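Yeast growth medium received pinned compounds, then yeast cells expressing toxic A-beta were added; plates incubated at 30 C for 48 hr. Growth read as absorbance at 600 nm, normalized to DMSO and equimolar FeCl3 plus clioquinol controls.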
* hit, by the source's call; i = inactive; u = inconclusive; x = no result given; [ ] = remark or other dose. A selection: hits, their analogues and other compounds. The true share with any hit is near 2.3%. Unless noted, the call rests on the fitted dose curve; in most records, active means well fitted curve in the direction sought with a large enough effect; inconclusive means small, poorly fitted or top-dose-only effect, or another doubt; inactive means no such curve, though single readings can be large; an effect the other way counts as inactive or inconclusive.

SMILES | TDP43 rescue | aSyn rescue | CCT chaperon mod | FUS yeast rescue | MmCpn inh | Abeta rescue
Cc1cc(OCC(=O)N(C)Cc2ccccc2)ccc1Cl | 11µM* | 4% | -2 | i | -5% | i
CCCC1CCC2(CC1)CCC2OC(=S)NCc1cccc(F)c1 (stereo not given) | x | x | x | i | x | x
CN(Cc1ccco1)C(=O)CN1C(=O)C2(OCCCO2)c2ccccc21 | x | x | x | i | x | x
COc1cccc(C(C)(O)c2nc(-c3ccccc3C)cs2)c1 (stereo not given) | 15% | 2% | 1 | i | x | i
CCOC(=O)N1CCC(N2Cc3cccc(C(=O)Nc4ccc(CC)cc4)c3C2=O)CC1 | 25µM* | 14% | -1 | i | 1% | i
CCc1nc2ccc(C(=O)Nc3cc(-c4ccccc4)ccc3OC)cn2c1N(C)CCCc1ccccc1 | 20µM* | -14% | -1 | u | x | i
COc1cc(C(=O)O/N=C(\N)c2ccccn2)cc(OC)c1OC | u | -1% | 2 | i | -2% | i
Cc1cccc(NC(=O)CCN2CCN(c3ccccc3F)CC2)c1 | 3% | x | x | i | x | i
C(=N\Nc1nc(Nc2ccccc2)nc(N2CCOCC2)n1)/c1c[nH]c2ccccc12 | 0% | 5% | -1 | 28µM* | -2% | i
CC1CCN(C2=NC(=O)/C(=C/c3cccc(O)c3)S2)CC1 | 14% | 5% | -3 | i | 2% | i
Cc1ccc(C)c(N2CCN(C(=O)C3CCN(S(=O)(=O)c4cn(C)cn4)CC3)CC2)c1 | 13% | x | x | i | x | i
CN(C)c1ccc(C=Nc2cnc3ccccc3c2)cc1 | x | -2% | x | x | x | x
Cc1ccccc1NC(=O)c1cnn(-c2ccccc2)c1C | 13µM* | -14% | -3 | i | 1% | i
CCc1ccc(NC(=O)c2cc(C(C)=O)n3ccccc23)cc1 | 11µM* | x | x | i | x | i
CCNc1nc(N)c([N+](=O)[O-])c(Nc2cccc(Cl)c2)n1 | x | x | x | i | x | x
CCN(CC)S(=O)(=O)c1ccc(N2CCOCC2)c(NC(=O)c2cc3ccccc3o2)c1 | 35µM* | -6% | -3 | i | x | i
NS(=O)(=O)c1ccc(CNC(=O)c2ccc(Cl)c(S(=O)(=O)NCc3ccccc3)c2)cc1 | 8% | 4% | 1 | i | -2% | i
COC(=O)c1ccc2nc(-c3ccc(C)cc3)c(Cc3cccc(Cl)c3)n2c1 | 22µM* | 4% | -1 | i | x | i
Nc1c(Cl)cc2c(c1Br)Cc1ccccc1-2 | -10% | 0% | -3 | i | x | i
S=C(Nc1nc2c(s1)CCCC2)NC1CC1 | 26% | 2% | -5 | i | -3% | 8.9µM*
CC1=NNC(=O)C1CC(=O)N/N=C/C(Br)=C/c1ccccc1 (stereo not given) | 14µM* | 13% | -4 | i | -2% | i
COc1ccc(C(=O)OCCCN(C)C2CN(Cc3cn(Cc4ccccc4C(F)(F)F)nn3)S(=O)(=O)C2)cc1OC (stereo not given) | x | x | x | i | x | x
Cc1cc(-c2ccco2)c(C#N)c2nc3ccccc3n12 | 4µM* | 0.56µM* | 0 | i | -4% | i
S=c1[nH]nc(-c2cnccn2)n1-c1ccccc1 | 7% | 3% | -13 | i | -2% | i
CC(OC(=O)c1cccs1)C(=O)NC1CCCCC1C (stereo not given) | 4% | -2% | 1 | i | 1% | i
CCn1c2ccccc2c2cc(NC(=O)COC(=O)c3ccc(F)cc3F)ccc21 | x | x | x | i | x | x
CC(C)(C)c1ccc(C(=O)O/N=C(\N)c2ccccn2)cc1 | u | 5% | -2 | i | -5% | i
CCOC(=O)CC[C@H](NC(=O)[C@@H]1CC=C[C@@H]2CCN(Cc3ccc(Cl)cc3)C(=O)[C@@H]21)C(=O)OCC | x | x | x | i | x | x
